Experimental data: PubChem BioAssay AID488984 (The Scripps Research Institute Molecular Screening Center, 2010)
Unmarked numbers belong to inactive results. The source made the active and inactive calls. No stated cut-off is given here; in the data, active means inhibition above about 55%; inactive means the rest.

System: SARS coronavirus 3C-like protease (3CLpro, nsp5)
Test: blockers of SARS 3CLpro activity – biochemical, fluorescence, set 2, late-stage follow-up (AID 488984)
Conditions: recombinant 3CLpro, fluorogenic peptide cleavage; at 100 µM; stronger effect = higher value

| Structure (SMILES) | inhibition |
| --- | --- |
| CC(C)c1ccc(N(C(=O)Cc2cccc3ccccc23)C(C(=O)NC(C)(C)C)c2ccsc2)cc1 (centres undefined) | 8.43% |
| CC(C)C(=O)Nc1ccc(N(C(=O)Cn2cnc3ccccc32)C(C(=O)NC(C)(C)C)c2ccsc2)cc1 (centres undefined) | 59.8% (active) |
| CC(C)(C)NC(=O)C(c1ccsc1)N(C(=O)Cn1cnc2ccccc21)c1ccc(N)cc1 (centres undefined) | 12.6% |
| CC(C)(C)NC(=O)C(c1ccsc1)N(C(=O)Cn1cnc2ccccc21)c1ccc(NS(C)(=O)=O)cc1 (centres undefined) | 38% |
| CC(C)(C)NC(=O)C(c1ccsc1)N(C(=O)Cc1c[nH]c2ccccc12)c1ccc(C(C)(C)C)cc1 (centres undefined) | 26.3% |
| CC(C)(C)NC(=O)C(c1ccsc1)N(C(=O)Cn1nnc2ccccc21)c1ccc(N)cc1 (centres undefined) | 74.8% (active) |
| CC(C)(C)NC(=O)C(c1ccsc1)N(C(=O)Cn1nnc2ccccc21)c1ccc(C(C)(C)C)cc1 (centres undefined) | 2.8% |
| CC(C)(C)NC(=O)C(c1ccsc1)N(C(=O)c1ccc(C#N)cc1)c1ccc(F)cc1 (centres undefined) | 17.4% |
| CC(C)(C)NC(=O)C(c1ccsc1)N(C(=O)c1ccc(C(F)(F)F)nc1)c1ccc(F)cc1 (centres undefined) | 9.21% |
| Cc1nccn1CC(=O)N(c1ccc(NC(=O)C(C)C)cc1)C(C(=O)NC(C)(C)C)c1ccsc1 (centres undefined) | 7.94% |
| CC(C)(C)NC(=O)C(c1ccsc1)N(C(=O)c1ccco1)C1CC1 (centres undefined) | 7.74% |
| CC(C)(C)NC(=O)C(c1ccsc1)N(C(=O)Cc1cccc2ccccc12)C1CC1 (centres undefined) | 16.5% |
| CC(C)(C)NC(=O)C(c1ccsc1)N(C(=O)Cc1cccnc1)c1ccc(F)cc1 (centres undefined) | 19% |
| CC(C)(C)NC(=O)C(c1ccsc1)N(C(=O)Cc1c[nH]c2ccccc12)C1CC1 (centres undefined) | 48.4% |
| CCC(=O)Nc1ccc(N(C(=O)Cn2ccnc2C)C(C(=O)NC(C)(C)C)c2ccsc2)cc1 (centres undefined) | 5.34% |
| CC(C)(C)NC(=O)C(c1ccsc1)N(C(=O)Cc1c[nH]c2ccccc12)c1ccc(F)cc1 (centres undefined) | 17.7% |
| CC(C)(C)NC(=O)C(c1cccnc1)N(C(=O)Cc1c[nH]c2ccccc12)C1CC1 (centres undefined) | 8.97% |

| Structure (SMILES) | inhibition |
| --- | --- |
| CC(C)(C)NC(=O)C(c1cccnc1)N(C(=O)c1ccco1)C1CC1 (centres undefined) | -1.64% |
| CC(C)(C)NC(=O)C(c1ccsc1)N(C(=O)c1n[nH]c2ccccc12)c1ccc(OC(F)F)cc1 (centres undefined) | 14.3% |
| CC(C)(C)NC(=O)C(c1cccnc1)N(C(=O)c1ccc(C#N)cc1)c1ccc(C(C)(C)C)cc1 (centres undefined) | -0.02% |
| CC(C)(C)NC(=O)C(c1cccnc1)N(C(=O)Cc1cccnc1)c1ccc(C(C)(C)C)cc1 (centres undefined) | 20.2% |
| CC(C)(C)NC(=O)C(c1cccnc1)N(C(=O)c1ccc(C(F)(F)F)nc1)c1ccc(C(C)(C)C)cc1 (centres undefined) | 8.39% |
| CC(C)(C)NC(=O)C(c1cccnc1)N(C(=O)Cc1cccc2ccccc12)c1ccc(C(C)(C)C)cc1 (centres undefined) | 19.6% |
| CC(C)(C)NC(=O)C(c1cccnc1)N(C(=O)Cc1c[nH]c2ccccc12)c1ccc(F)cc1 (centres undefined) | 5.7% |
| CC(C)(C)NC(=O)C(c1ccsc1)N(C(=O)c1ccc(C#N)cc1)C1CC1 (centres undefined) | 11.2% |
| Cc1nc2ccccc2n1CC(=O)N(c1ccc(C(C)(C)C)cc1)C(C(=O)NC(C)(C)C)c1ccsc1 (centres undefined) | 2.02% |
| CC(=O)Nc1ccc(N(C(=O)Cn2cnc3ccccc32)C(C(=O)NC(C)(C)C)c2ccsc2)cc1 (centres undefined) | 2.63% |
| CC(C)(C)NC(=O)C(c1cccnc1)N(C(=O)c1ccco1)c1ccc(F)cc1 (centres undefined) | -4.66% |
| CC(C)(C)NC(=O)C(c1ccsc1)N(C(=O)c1n[nH]c2ccccc12)c1ccc(F)cc1 (centres undefined) | 15.3% |
| CC(C)(C)NC(=O)C(c1ccsc1)N(C(=O)Cc1cccc2ccccc12)c1ccc(F)cc1 (centres undefined) | 19.2% |
| CC(=O)Nc1ccc(N(C(=O)Cn2ccnc2C)C(C(=O)NC(C)(C)C)c2ccsc2)cc1 (centres undefined) | 2.36% |
| CC(C)(C)NC(=O)C(c1cccnc1)N(C(=O)Cc1cccc2ccccc12)c1ccc(F)cc1 (centres undefined) | -7.86% |
| CC(C)(C)NC(=O)C(c1ccsc1)N(C(=O)Cn1nnc2ccccc21)c1ccc(NS(C)(=O)=O)cc1 (centres undefined) | 89.5% (active) |
| CC(C)(C)NC(=O)C(c1ccsc1)N(C(=O)c1ccco1)c1ccc(C(C)(C)C)cc1 (centres undefined) | 19.5% |
